Assay results taken from PubChem BioAssay (Tox21).
Inconclusive results are not listed. Activity calls are given as the source filed them. Unless noted, calls follow the shape of the dose curve; as a rule, active = well fitted curve in the direction sought with a large enough effect in the repeat runs; inconclusive = weak or mixed curves; inactive = no such curve, though single readings can be large; an effect the other way counts as inactive or inconclusive. Non-standard residues stand in square brackets, D forms with d. Residues, ends and D or L forms follow the SMILES beside them. pGlu = O=C1CC[C@@H](C(=O)O)N1; Thz = O=C(O)[C@@H]1CSCN1

How the values were obtained:
[1] = qHTS assay for small molecule agonists of the p53 signaling pathway (AID 651631; calls by dose curve; also: nearly all actives have a fitted effect of over 15% in size)
Procedure, shortened: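 Stably transfected HCT-116 cells (beta-lactamase behind p53 response elements) get compounds after a 5 h settling period; 16 h later at 37 °C, FRET substrate is loaded and fluorescence read after 2 h.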

[2] = qHTS assay for small molecules that induce genotoxicity in human embryonic kidney cells expressing luciferase-tagged ATAD5 (AID 651632); also: nearly all actives have a fitted effect of over 15% in size
Procedure, shortened: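 Genotoxicity read-out via ATAD5-luciferase: HEK293T cells, 16 hr compound incubation at 37C, Amplite detection.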

[3] = qHTS assay for small molecule agonists of the p53 signaling pathway - cell viability (AID 651633; calls by dose curve;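 also: p53RE-bla HCT reporter cells with a stable beta-lactamase p53 reporter; nearly all actives have a fitted effect of over 30% in size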)
Procedure, shortened: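 Viability counter-read: CellTiter-Glo luminescence (30 min, room temperature) in the same p53RE-bla plates. These plates had been exposed to compounds for 16 h at 37 C.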

[4] = qHTS assay for small molecules that induce genotoxicity in human embryonic kidney cells expressing luciferase-tagged ATAD5 - cell viability (AID 651634; calls by dose curve; also: nearly all actives have a fitted effect of over 25% in size)
Procedure, shortened: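 Live-cell protease activity (CellTiter-Fluor, fluorescence) indicates viability. HEK293T cells with luciferase-tagged ATAD5; 15.5 hr compound treatment at 37C.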

[5] = qHTS assay for small molecule disruptors of the mitochondrial membrane potential - cell viability (AID 720634; calls by dose curve;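 also: human HepG2 liver cancer cells; nearly all actives have a fitted effect of over 20% in size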)
Procedure, shortened: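 Human hepatoma HepG2 cells were treated for 1 hr with test chemicals, then given m-MPI dye and CellTiter-Glo. Cell viability reflects luminescence proportional to cellular ATP.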

[6] = qHTS assay to test for compound auto fluorescence at 590 nm (red) in HepG2 cells (AID 720674)
Procedure, shortened: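 Red autofluorescence (Ex/Em 540/590 nm, Rose Bengal sodium equivalents) was measured in HepG2 cells, 2,000 per well in MEM plus 10% FBS, plated overnight at 37 C. Readings were taken 1 hr after adding 23 nL compound or DMSO, at 37 C and 5% CO2.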

[7] = qHTS assay to test for compound auto fluorescence at 535 nm (green) in HepG2 cells (AID 720675)
[8] = qHTS assay to test for compound auto fluorescence at 460 nm (blue) in HEK293 cells (AID 720678)
Procedure, shortened: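 HEK293 cells (2,000 per well, medium with 10% dialyzed FBS) attached for 4-5 hr at 37C, then received compound and stood overnight at 37C, 5% CO2. Blue fluorescence was read at Ex/Em 405/460 nm and expressed relative to triamterene.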

[9] = qHTS assay to test for compound auto fluorescence at 590 nm (red) in HEK293 cells (AID 720679)
Procedure, shortened: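 HEK293 cells (2,000/well, medium with 10% dialyzed FBS) attached for 4-5 hr at 37C, received 23 nL compound and were incubated overnight at 37C, 5% CO2. Red fluorescence was then read at 540/590nm Ex/Em, referenced to Rose Bengal sodium.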

[10] = qHTS assay to test for compound auto fluorescence at 535 nm (green) in HEK293 cells (AID 720680)
[11] = qHTS assay to test for compound auto fluorescence at 460 nm (blue) in HEK293 cell free culture (AID 720681)
Procedure, shortened: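 Blue fluorescence (Ex 405/Em 460 nm, triamterene-equivalent) was read immediately after pin transfer of compound or DMSO into medium (DMEM, 10% FBS) without cells.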

[12] = qHTS assay to test for compound auto fluorescence at 535 nm (green) in HEK293 cell free culture (AID 720682)
Procedure, shortened: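 Using fluorescein as calibrant, autofluorescence was quantified at 485/535 nm in cell-free DMEM containing 10% FBS after pintool addition of compound or vehicle.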

[13] = qHTS assay to test for compound auto fluorescence at 590 nm (red) in HEK293 cell free culture (AID 720683)
Procedure, shortened: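 Red-channel autofluorescence of compounds in culture medium (DMEM, 10% FBS), no cells, measured at 540/590 nm. Rose Bengal sodium is the reference fluorophore for equivalence.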

[14] = qHTS assay to test for compound auto fluorescence at 590 nm (red) in HepG2 cell free culture (AID 720684)
Procedure, shortened: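 Steps: dispense MEM/10% FBS medium, no cells; pin compound or DMSO vehicle; read red channel, Ex/Em 540/590 nm. Output given as Rose Bengal sodium equivalents.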

[15] = qHTS assay to test for compound auto fluorescence at 460 nm (blue) in HepG2 cell free culture (AID 720685)
Procedure, shortened: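 Compound (23 nL) or DMSO pinned into cell-free MEM with 10% FBS; blue fluorescence read at 405/460 nm excitation/emission, expressed as auto-fluorescence equivalency to triamterene.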

[16] = qHTS assay to test for compound auto fluorescence at 535 nm (green) in HepG2 cell free culture (AID 720686)
[17] = qHTS assay to test for compound auto fluorescence at 460 nm (blue) in HepG2 cells (AID 720687)
Procedure, shortened: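 Blue-channel autofluorescence (Ex/Em 405/460 nm, triamterene-equivalent) was measured after 1 hr compound exposure at 37 C, 5% CO2. Cells were HepG2, plated overnight at 37 C in MEM plus 10% FBS.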

[18] = target: Glucocorticoid receptor (Homo sapiens) (UniProt P04150); experiment: qHTS assay to identify small molecule agonists of the glucocorticoid receptor (GR) signaling pathway (AID 720691; active = well fitted activation curve with a large enough effect in the signal ratio in the repeat runs, not every such curve was filed as active; the % refers to the signal ratio; also: potency is read from the fitted curve at half-maximal effect); conditions: GR-bla HeLa, beta-lactamase reporter ratio, 18 h; activation: at 62.4 µM (top of the series)
Sequence of Glucocorticoid receptor (Homo sapiens) (P04150 whole entry, looked up): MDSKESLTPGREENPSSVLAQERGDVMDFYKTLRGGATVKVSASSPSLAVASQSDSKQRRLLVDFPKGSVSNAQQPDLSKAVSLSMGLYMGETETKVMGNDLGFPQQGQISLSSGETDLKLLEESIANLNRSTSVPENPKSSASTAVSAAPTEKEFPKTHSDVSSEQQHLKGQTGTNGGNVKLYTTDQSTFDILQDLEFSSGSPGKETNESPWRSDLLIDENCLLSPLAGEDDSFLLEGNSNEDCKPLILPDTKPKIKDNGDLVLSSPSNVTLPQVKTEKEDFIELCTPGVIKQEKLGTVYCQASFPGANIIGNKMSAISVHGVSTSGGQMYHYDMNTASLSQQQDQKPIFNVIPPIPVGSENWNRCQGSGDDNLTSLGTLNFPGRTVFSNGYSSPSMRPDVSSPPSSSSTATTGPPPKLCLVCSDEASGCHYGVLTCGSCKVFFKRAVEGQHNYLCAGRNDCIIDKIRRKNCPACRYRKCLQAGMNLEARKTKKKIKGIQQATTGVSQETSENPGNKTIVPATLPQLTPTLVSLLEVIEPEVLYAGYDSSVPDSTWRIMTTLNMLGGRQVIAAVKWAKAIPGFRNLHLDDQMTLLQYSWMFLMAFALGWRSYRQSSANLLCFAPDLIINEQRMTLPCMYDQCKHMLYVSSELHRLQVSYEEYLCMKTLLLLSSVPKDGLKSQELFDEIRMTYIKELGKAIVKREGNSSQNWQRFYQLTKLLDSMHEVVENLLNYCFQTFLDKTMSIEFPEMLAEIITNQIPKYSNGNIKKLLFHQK
Procedure, shortened: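 Beta-lactamase reporter activity, read as fluorescence intensity, was measured in GR-bla HeLa cells exposed to compounds for 18 h at 37 C and then loaded with LiveBLAzer B/G FRET substrate for 2 h at room temperature.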

[19] = target: Glucocorticoid receptor (Homo sapiens) (UniProt P04150); experiment: qHTS assay to identify small molecule antagonists of the glucocorticoid receptor (GR) signaling pathway (AID 720692; active = well fitted inhibition curve with a large enough effect in the signal ratio in the repeat runs, not every such curve was filed as active; the % refers to the signal ratio)
Procedure, shortened: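 Fluorescence from cleaved LiveBLAzer B/G FRET substrate reports GRE-driven beta-lactamase in HeLa cells; compounds are tested against 5 nM dexamethasone (final) over 18 h at 37 C, substrate incubation 2 h at room temperature.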

Measured: Potency

CCCN(CC)C(CC)C(=O)Nc1c(C)cccc1C (centres undefined)
inactive: [1] | [2] | [3] | [4] | [5] | [6] | [7] | [8] | [9] | [10] | [11] | [12] | [13] | [14] | [15] | [16] | [17] | [18] | [19]

CC[C@H](CC[C@@H](C)[C@H]1CC[C@H]2[C@@H]3CC=C4C[C@@H](O)CC[C@]4(C)[C@H]3CC[C@]12C)C(C)C
inactive: [1] | [2] | [3] | [4] | [5] | [6] | [7] | [8] | [9] | [10] | [11] | [12] | [13] | [14] | [15] | [16] | [17] | [18] | [19]

CCOC(=O)c1cc(-c2ccccc2)nc2ccc(C)cc12
inactive: [1] | [2] | [3] | [4] | [5] | [6] | [7] | [8] | [9] | [10] | [11] | [12] | [13] | [14] | [15] | [16] | [17] | [18]

C[C@@H](O)[C@H]1C(=O)N2C(C(=O)[O-])=C(SC3Cn4cnc[n+]4C3)[C@H](C)[C@H]12 (some centres undefined)
inactive: [1] | [2] | [3] | [4] | [5] | [6] | [7] | [8] | [9] | [10] | [11] | [12] | [13] | [14] | [15] | [16] | [17] | [18] | [19]

O=C(O)c1nc(=O)[nH]c(=O)[nH]1
inactive: [1] | [2] | [3] | [4] | [5] | [6] | [7] | [8] | [9] | [10] | [11] | [12] | [13] | [14] | [15] | [16] | [17] | [18]

O=C(Cc1cccs1)N[C@@H]1C(=O)N2C(C(=O)[O-])=C(C[n+]3ccccc3)CS[C@H]12
inactive: [1] | [2] | [3] | [4] | [5] | [6] | [7] | [8] | [9] | [10] | [11] | [12] | [13] | [14] | [15] | [16] | [17] | [18] | [19]

O=C(O)c1cc(O)c2c(c1)[O][Bi][O]2
inactive: [1] | [2] | [3] | [4] | [5] | [6] | [7] | [8] | [9] | [10] | [11] | [12] | [13] | [14] | [15] | [16] | [17] | [18]

OC[C@H]1O[C@@H](n2cnc3c2NC=NC[C@H]3O)C[C@@H]1O
inactive: [1] | [2] | [3] | [4] | [5] | [6] | [7] | [8] | [9] | [10] | [11] | [12] | [13] | [14] | [15] | [16] | [17] | [18] | [19]

O=C(CO)[C@@H](O)[C@H](O)[C@@H](O)C(=O)O
inactive: [1] | [2] | [3] | [4] | [5] | [6] | [7] | [8] | [9] | [10] | [11] | [12] | [13] | [14] | [15] | [16] | [17] | [18]

CO/N=C(\C(=O)N[C@@H]1C(=O)N2C(C(=O)OCOC(=O)C(C)(C)C)=C(/C=C\c3scnc3C)CS[C@H]12)c1csc(N)n1
inactive: [1] | [2] | [3] | [4] | [5] | [6] | [7] | [8] | [9] | [10] | [11] | [12] | [13] | [14] | [15] | [16] | [17] | [18] | [19]

CCOC(=O)O[C@]1(C(=O)COC(=O)CC)CC[C@H]2[C@@H]3CCC4=CC(=O)C=C[C@]4(C)[C@H]3[C@@H](O)C[C@@]21C
inactive: [1] | [2] | [3] | [4] | [5] | [6] | [7] | [8] | [9] | [10] | [11] | [12] | [13] | [14] | [15] | [16] | [17]
active: [18] 28.8 nM

CCCCCCCCCCCCCCCC(=O)O[C@@H]1[C@@H](O)[C@@H](O)[C@@H]([C@H](NC(=O)[C@@H]2C[C@@H](CCC)CN2C)[C@H](C)Cl)O[C@@H]1SC
inactive: [1] | [2] | [3] | [4] | [5] | [6] | [7] | [8] | [9] | [10] | [11] | [12] | [13] | [14] | [15] | [16] | [17] | [18]

O=C1CC[C@@H](C(=O)N2CSC[C@H]2C(=O)O)N1 ([pGlu]-[Thz]-OH)
inactive: [1] | [2] | [3] | [4] | [5] | [6] | [7] | [8] | [9] | [10] | [11] | [12] | [13] | [14] | [15] | [16] | [17] | [18] | [19]

NCCCC[C@H](N)C(=O)O
inactive: [1] | [2] | [3] | [4] | [5] | [6] | [7] | [8] | [9] | [10] | [11] | [12] | [13] | [14] | [15] | [16] | [17] | [18]
